PubChem BioAssay (NCATS)
Records with an inconclusive call do not appear. Values without a mark were called inactive. The source made the active and inactive calls. The call rests on the fitted dose curve; in most records, active means well fitted curve in the direction sought with a large enough effect; inconclusive means small, poorly fitted or top-dose-only effect, or another doubt; inactive means no such curve, though single readings can be large; an effect the other way counts as inactive or inconclusive.

Columns and labels:
[1] = test system: Zika virus NS2B-NS3 protease; assay: Primary screen GU AMC qHTS for Zika virus inhibitors (AID 1347154);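 further: 0% = no-inhibitor control and -100% = no-enzyme control; nearly all actives have a fitted effect of over 70% in size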
In short: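 Fluorogenic AMC-substrate cleavage by noncovalent NS2B-NS3 protease complex (25 nM, pH 8.0 Tris buffer with Tween 20) followed for 15 minutes at room temperature (~20% conversion). Percent inhibition from ex340/em450 signal change, fitted by 4-parameter Hill equation.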

[2] = Confirmatory screen GU Rhodamine qHTS for Zika virus inhibitors qHTS (AID 1347157); details: purified enzyme assay, Rhodamine110 substrate fluorescence, 15 min; further: potency means the concentration at half of the fitted maximal effect; nearly all actives have a fitted effect of over 70% in size
In short: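 Percent inhibition came from the 15-min rise in Rhodamine110 fluorescence (1.5 microM substrate, ~15% conversion), normalized to no-inhibitor and no-enzyme wells and Hill-fitted. Unlinked protease, 25 nM, pH 8.0 Tris buffer; compounds up to 114 microM, 15-min preincubation.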

[3] = Confirmatory screen NINDS Rhodamine qHTS for Zika virus inhibitors (AID 1347161); details: purified enzyme assay, Rhodamine110 substrate fluorescence, 15 min; further: potency means the concentration at half of the fitted maximal effect; nearly all actives have a fitted effect of over 60% in size
In short: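 Aprotinin served as in-plate control. Conditions: 25 nM linked NS2B-NS3, pH 8.0 Tris buffer, titrated compounds, 15 min preincubation and 15 min reaction with 1.5 microM Rhod110 substrate at room temperature.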

[4] = test system: Zika virus NS2B-NS3 protease (linked construct); assay: Confirmatory screen NINDS AMC qHTS for Zika virus inhibitors (AID 1347152); further: potency means the concentration at half of the fitted maximal effect; nearly all actives have a fitted effect of over 70% in size
In short: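 Linked NS2B-NS3 1 nM, Tris pH 8.0/0.01% Tween 20; cpd 15 min RT dark; + Nle-KRR-AMC 10 µM (Km 18.3 µM); read 0 and 15 min, 340/450 nm; %inh vs controls, 4-param Hill.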

[5] = test system: Zika virus NS2B-NS3 protease (unlinked complex); assay: Confirmatory screen GU AMC qHTS for Zika virus inhibitors (AID 1347153); details: Recombinant NS2B-NS3 protease, AMC substrate fluorescence; further: potency means the concentration at half of the fitted maximal effect; nearly all actives have a fitted effect of over 70% in size
In short: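 Unlinked enzyme 25 nM, Tris pH 8.0/0.01% Tween 20; cpd 15 min RT, dark; + AMC substrate 10 µM (Km 18.3 µM); 340/450 nm read at t0 and 15 min; % inhibition → 4-param fit.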

[6] = test system: Zika virus NS2B-NS3 protease (unlinked complex); assay: Primary screen GU Rhodamine qHTS for Zika virus inhibitors: Unlinked NS2B-NS3 protease assay (AID 1347159); further: nearly all actives have a fitted effect of over 60% in size; further: potency means the concentration at half of the fitted maximal effect; on activity change, negative = inhibition: on the % scale 0 is the no-effect control and ±100 the full control effect
In short: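 Unlinked NS2B/NS3, 25 nM; Rhod110 peptide, 1.5 microM; compounds, up to 114 microM. Reaction run 15 min at RT in 10 mM Tris-HCl pH 8.0, 0.01% Tween 20; kinetic fluorescence change fitted with a 4-parameter Hill model.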

[7] = test system: Zika virus NS2B-NS3 protease (linked construct); assay: Primary screen NINDS Rhodamine qHTS for Zika virus inhibitors (AID 1347160); further: nearly all actives have a fitted effect of over 55% in size; further: potency means the concentration at half of the fitted maximal effect; on activity change, negative = inhibition: on the % scale 0 is the no-effect control and ±100 the full control effect
In short: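 Single-chain NS2B-NS3 protease, 25 nM, pH 8.0; compounds preincubated 15 min. Activity: Rhodamine110 release from 1.5 microM substrate over 15 min, room temperature, data fitted to 4-parameter Hill.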

Furin (Homo sapiens) = Furin (Homo sapiens) (UniProt P09958); assay: Furin counterscreen qHTS for Zika virus inhibitors (AID 1347149); further: nearly all actives have a fitted effect of over 70% in size; further: potency means the concentration at half of the fitted maximal effect;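 on activity change, negative = inhibition: purified recombinant full-length human furin enzyme at 5 nM; fluorescence gain from furin cutting a BOC-RVRR-AMC peptide substrate over 15 min; top concentration of the series differs between compounds; plate controls were no-inhibitor control for no effect and no-enzyme control for full effect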
In short: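 Counterscreen measures cleavage of 2 microM BOC-RVRR-AMC, below its ~15 microM Km, by 5 nM full-length human furin at pH 7.0 after a 15-min compound preincubation. Inhibition derives from the 15-min fluorescence increase at 37C.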

[8] = ZIKV-mCherry secondary qHTS for Zika virus inhibitors (AID 1347158); further: top concentration of the series differs between compounds
In short: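 Read-out is percent infection: mCherry-positive Vero cells (nuclear-proximal intensity >450 RFU, 3 SD above negative controls) counted by high-content imaging of Hoechst-stained, PFA-fixed wells after 48-72 h with ZIKV-mCherry at MOI 1 and compound.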

Furin (Homo sapiens), sequence (P09958 whole entry, looked up): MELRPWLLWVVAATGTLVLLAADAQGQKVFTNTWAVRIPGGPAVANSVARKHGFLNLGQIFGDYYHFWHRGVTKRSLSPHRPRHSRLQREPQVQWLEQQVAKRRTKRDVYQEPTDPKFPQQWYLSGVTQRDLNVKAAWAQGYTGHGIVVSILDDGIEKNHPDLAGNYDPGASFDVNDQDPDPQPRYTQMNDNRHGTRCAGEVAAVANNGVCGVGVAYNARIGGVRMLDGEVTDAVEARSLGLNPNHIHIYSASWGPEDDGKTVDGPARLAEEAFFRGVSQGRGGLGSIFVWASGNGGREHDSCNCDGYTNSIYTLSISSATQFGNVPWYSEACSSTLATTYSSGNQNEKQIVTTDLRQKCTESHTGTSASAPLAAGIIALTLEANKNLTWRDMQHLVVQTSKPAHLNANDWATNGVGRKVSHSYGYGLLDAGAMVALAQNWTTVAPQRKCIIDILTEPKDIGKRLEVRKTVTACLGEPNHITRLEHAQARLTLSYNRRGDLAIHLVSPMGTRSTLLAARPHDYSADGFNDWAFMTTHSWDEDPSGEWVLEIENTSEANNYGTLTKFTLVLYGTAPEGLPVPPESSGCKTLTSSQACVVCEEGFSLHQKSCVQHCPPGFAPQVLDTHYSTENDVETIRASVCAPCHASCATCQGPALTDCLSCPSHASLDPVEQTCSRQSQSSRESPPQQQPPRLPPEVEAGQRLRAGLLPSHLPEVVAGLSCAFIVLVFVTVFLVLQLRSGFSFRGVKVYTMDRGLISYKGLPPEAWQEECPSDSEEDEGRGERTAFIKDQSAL

CC1=C(/C=C/C(C)=C/C=C/C(C)=C/CO)C(C)(C)CCC1
outcome [1]: inactive

O=S(=O)(O)c1cc(O)c2c(N=Nc3ccc(Nc4ccccc4)c4c(S(=O)(=O)O)cccc34)cc(S(=O)(=O)O)cc2c1
Potency [2]: 2.82 µM (active)
Potency [3]: 5.62 µM (active)

O=C(O)c1ccc(CCCc2ccc(OCCc3ccc(F)cc3)cc2)o1
Potency [4]: 44.1 µM (active)
Potency [5]: 49.4 µM (active)
Potency [2]: 3.12 µM (active)
Potency [6]: 4.47 µM (active)
Potency [7]: 3.98 µM (active)
Potency [3]: 2.78 µM (active)

CC(C)C(=O)c1cn(CC(=O)COc2ccc(Oc3ccccc3)cc2)c2ccc(C(=O)O)cc12
Potency (Furin (Homo sapiens)): inactive
Potency [4]: 44.1 µM (active)
Potency [5]: 44.1 µM (active)
Potency [2]: 8.79 µM (active)
outcome [8]: inactive
Potency [7]: 8.91 µM (active)
Potency [3]: 5.55 µM (active)

COc1cccc(-n2nc(C(=O)O)cc2-c2ccc(C3CCCCC3)c(Cl)c2)c1
Potency [4]: 13.9 µM (active)
Potency [5]: 12.4 µM (active)
Potency [2]: 2.21 µM (active)
Potency [6]: 1.78 µM (active)
Potency [7]: 2.51 µM (active)
Potency [3]: 1.97 µM (active)

CC(=O)OC(C)OC(=O)C(C)c1ccc(-c2ccccc2)c(F)c1 (centres undefined)
outcome [1]: inactive

CC1C/C=C/C=C\CCCCC(O)C/C=C/C(=O)O1 (centres undefined)
Potency [2]: 44.1 µM (active)
Potency [7]: inactive
Potency [3]: 49.4 µM (active)

CCOc1c2c(c(OCC)c3ccccc13)C(=O)N(c1ccc(CC(=O)NS(=O)(=O)c3ccccc3)cc1)C2
Potency (Furin (Homo sapiens)): inactive
Potency [4]: 44.1 µM (active)
Potency [5]: 44.1 µM (active)
Potency [2]: 4.94 µM (active)
Potency [6]: 3.98 µM (active)
Potency [3]: 4.41 µM (active)

OC[C@H]1O[C@@H](Oc2ccc(O)c3cccc(O)c23)[C@H](O)[C@@H](O)[C@@H]1O
Potency [2]: 4.85 µM (active)
Potency [6]: 10 µM (active)
Potency [7]: inactive
Potency [3]: 6.1 µM (active)

CC12CCC3C(C)(C)C(O)CCC3(C)C1Cc1c(oc(C(=O)O)cc1=O)O2 (centres undefined)
Potency [2]: 24.3 µM (active)
Potency [7]: inactive
Potency [3]: 27.3 µM (active)

CC(NC(=O)Cc1cc(F)cc(F)c1)C(=O)NC(C(=O)OC(C)(C)C)c1ccccc1 (centres undefined)
outcome [1]: inactive

CC(C)C1=CCC(C)(O)C(OC2OC(CO)C(O)C(O)C2O)C1 (centres undefined)
Potency (Furin (Homo sapiens)): inactive
Potency [2]: 27.3 µM (active)
outcome [8]: inactive
Potency [6]: 22.4 µM (active)
Potency [7]: 10 µM (active)
Potency [3]: 7.68 µM (active)

O=C(O)CC/C=C\CC[C@H]1[C@@H](N2CCCCC2)[C@@H](O)C[C@@H]1OCc1ccc(-c2ccccc2)cc1
outcome [1]: inactive

COC(=O)C1=C(C)NC(C)=C(C(=O)OCCCN2CCC(c3ccccc3)(c3ccccc3)CC2)[C@H]1c1cccc([N+](=O)[O-])c1
outcome [1]: inactive

CCOC(=O)C1=CC2(CC)CCCN3CCc4c(n1c1ccccc41)C32 (centres undefined)
outcome [1]: inactive

NCc1ccc(OCCCc2sc(-c3ccc4c(c3)/C(=N/Nc3nc5ccccc5s3)CCC4)nc2C(=O)O)cc1
Potency [2]: 13.9 µM (active)
Potency [6]: 39.8 µM (active)
Potency [7]: inactive
Potency [3]: 17.5 µM (active)

O=S(=O)(O)c1ccc2c(N=Nc3ccc(S(=O)(=O)O)c4ccccc34)c(O)c(S(=O)(=O)O)cc2c1
Potency (Furin (Homo sapiens)): inactive
Potency [5]: 31.2 µM (active)
Potency [2]: 10 µM (active)
outcome [8]: inactive
Potency [3]: 3.16 µM (active)

C=C1CC[C@H]2[C@@H](/C=C(\C)C(=O)[C@@]3(OC(C)=O)C[C@H](C)[C@H](OC(C)=O)[C@@H]3[C@H]1OC(C)=O)C2(C)C
Potency [6]: 7.94 µM (active)

Cc1nn(C)c(COc2ccc(N3CCN(S(=O)(=O)N(C)C)CC3)cc2)c1-c1cccc2c(CCCOc3cccc4ccccc34)c(C(=O)O)n(CCN3CCOCC3)c12
Potency [2]: 1.75 µM (active)
Potency [6]: 4.47 µM (active)
Potency [7]: inactive
Potency [3]: 1.56 µM (active)

Nc1c(N=Nc2ccc(-c3ccc(N=Nc4cc(S(=O)(=O)O)c5ccccc5c4N)cc3)cc2)cc(S(=O)(=O)O)c2ccccc12
Potency (Furin (Homo sapiens)): 37.3 µM (active)
Potency [2]: 2.51 µM (active)
outcome [8]: inactive
Potency [3]: 2.24 µM (active)

CCCCS(=O)(=O)Nc1ncnc(OCCOc2ncc(Br)cn2)c1-c1ccc(Br)cc1
Potency [2]: 22.1 µM (active)
Potency [6]: inactive
Potency [3]: 35 µM (active)

CC(C)c1cc2c(c(O)c1O[C@@H]1O[C@H](CO)[C@@H](O)[C@H](O)[C@H]1O)CC1(O)CCC(O)C(C)(C)C1CC2 (some centres undefined)
Potency [2]: 17.1 µM (active)
Potency [6]: 20 µM (active)
Potency [7]: 7.94 µM (active)
Potency [3]: 7.64 µM (active)

C=C1CC23CCC4[C@@](C)(CCC[C@@]4(C)C(=O)O)C2CCC1C3 (some centres undefined)
Potency [2]: 39.3 µM (active)
Potency [6]: 20 µM (active)
Potency [7]: inactive
Potency [3]: 44.1 µM (active)

CCCCC/C=C\C/C=C\CCCCCCCC(=O)O
activity change, negative = inhibition [1]: 4.61% [at 6.83 µM]
